Source: the supplement of paper PMC8007513
Structures can show the parent of a compound that is named as a salt. ± gives the standard error. The whole screen tested about 1,300 compounds, of which about 130 (10%) showed an effect of 50% or more. Shown is part of a subset that was picked to be rich in strong results.

Tested on: Trichoderma virens ATCC 9645
Assay: growth yield (OD600) with compound + IPBC relative to untreated control; higher = less growth inhibition
Conditions: compound concentration: 100 uM, IPBC concentration: 200 ng/ml
Method in brief: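 Spores of Trichoderma virens ATCC 9645, taken from potato dextrose agar plates grown for 7 days, were suspended at 15,000 spores ml^−1 in potato dextrose broth. In 96-well plates, 100 μl aliquots held library compounds at 100 μM final, either alone or together with a biocide at 200 ng ml^−1, and were grown at 30 °C. A BioTek EL800 read OD600 at 40 h and 72 h. Growth values are given relative to the control lacking both agents and are means of duplicate screens.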

| SMILES | growth yield (40 h) [%] | growth yield (72 h) [%] |
| --- | --- | --- |
| CCCCNc1c(C(=O)OCC)c(C)nc2c1cnn2CC [Tracazolate hydrochloride] + CCCCNC(=O)OCC#CI [3-iodo-2-propynyl butylcarbamate (IPBC)] | 21.9 | 53.7 ± 0.21 |
| CCOc1nc2cccc(C(=O)OCc3oc(=O)oc3C)c2n1Cc1ccc(-c2ccccc2-c2noc(=O)[nH]2)cc1 [Azilsartan kamedoxomil] + CCCCNC(=O)OCC#CI [3-iodo-2-propynyl butylcarbamate (IPBC)] | 110 ± 5.1 | 105 ± 2.7 |
| CCC(=O)O[C@@H](O[P@](=O)(CCCCc1ccccc1)CC(=O)N1C[C@H](C2CCCCC2)C[C@H]1C(=O)O)C(C)C [Fosinopril] + CCCCNC(=O)OCC#CI [3-iodo-2-propynyl butylcarbamate (IPBC)] | 86.9 ± 9.1 | 94.8 ± 7.3 |
| CCCCNc1ccc(C(=O)OCCN(C)C)cc1 + CCCCNC(=O)OCC#CI [3-iodo-2-propynyl butylcarbamate (IPBC)] | 81.5 ± 1.4 | 88.2 ± 0.32 |
| CCCCNc1ccc(C(=O)OCCOCCOCCOCCOCCOCCOCCOCCOCCOC)cc1 [Benzonatate] + CCCCNC(=O)OCC#CI [3-iodo-2-propynyl butylcarbamate (IPBC)] | 77.4 ± 1.1 | 83.27 ± 0.42 |
| O=C(CCCN1CCC2(CC1)C(=O)NCN2c1ccccc1)c1ccc(F)cc1 [Spiperone] + CCCCNC(=O)OCC#CI [3-iodo-2-propynyl butylcarbamate (IPBC)] | 77.8 ± 2.9 | 90.4 ± 0.21 |
| COC1=CC(=O)C[C@@H](C)[C@]12Oc1c(Cl)c(OC)cc(OC)c1C2=O [Griseofulvin] + CCCCNC(=O)OCC#CI [3-iodo-2-propynyl butylcarbamate (IPBC)] | 48.8 ± 3.6 | 85.2 ± 1.1 |
| CC(CCc1ccccc1)NC(C)C(O)c1ccc(O)cc1 (stereo not given) [Nylidrin] + CCCCNC(=O)OCC#CI [3-iodo-2-propynyl butylcarbamate (IPBC)] | 95.3 ± 2.9 | 96.59 ± 0.1 |
| O=C(CCCN1CCC(O)(c2ccc(Cl)cc2)CC1)c1ccc(F)cc1 [Haloperidol] + CCCCNC(=O)OCC#CI [3-iodo-2-propynyl butylcarbamate (IPBC)] | 10.2 ± 1.9 | 60.4 ± 4.4 |
| O=C(CCCN1CCC(O)(c2ccc(Br)cc2)CC1)c1ccc(F)cc1 [Bromperidol] + CCCCNC(=O)OCC#CI [3-iodo-2-propynyl butylcarbamate (IPBC)] | 64.3 ± 2.1 | 87.3 ± 1.5 |
| Cc1cc(CC(=O)O)n(C)c1C(=O)c1ccc(Cl)cc1 [Zomepirac sodium salt] + CCCCNC(=O)OCC#CI [3-iodo-2-propynyl butylcarbamate (IPBC)] | 89.59 ± 0.64 | 92.4 ± 2.2 |
| CCC(=O)O[C@]1(C(=O)SCF)[C@H](C)C[C@H]2[C@@H]3C[C@H](F)C4=CC(=O)C=C[C@]4(C)[C@@]3(F)[C@@H](O)C[C@@]21C [Fluticasone propionate] + CCCCNC(=O)OCC#CI [3-iodo-2-propynyl butylcarbamate (IPBC)] | 101 ± 0.64 | 99.63 ± 0.42 |
| CCCCCCCCNC(C)C(O)c1ccc(SC(C)C)cc1 (stereo not given) [Suloctidil] + CCCCNC(=O)OCC#CI [3-iodo-2-propynyl butylcarbamate (IPBC)] | 5.08 ± 0.32 | 33.1 ± 2.5 |
| CSc1nc2cc(Cl)c(Oc3cccc(Cl)c3Cl)cc2[nH]1 [Triclabendazole] + CCCCNC(=O)OCC#CI [3-iodo-2-propynyl butylcarbamate (IPBC)] | 66.7 ± 3.2 | 120 ± 6.5 |
| CNCC[C@@H](Oc1ccccc1C)c1ccccc1 [Tomoxetine hydrochloride] + CCCCNC(=O)OCC#CI [3-iodo-2-propynyl butylcarbamate (IPBC)] | 78.31 ± 0.48 | 87.89 ± 0.84 |
| CN1CCN(C2=Nc3cc(Cl)ccc3Nc3ccccc32)CC1 [Clozapine] + CCCCNC(=O)OCC#CI [3-iodo-2-propynyl butylcarbamate (IPBC)] | 65.6 ± 2.7 | 93.8 ± 2.7 |
| C#CCN[C@@H]1CCc2ccccc21 [Rasagiline] + CCCCNC(=O)OCC#CI [3-iodo-2-propynyl butylcarbamate (IPBC)] | 84.5 ± 1.3 | 85.6 ± 1.1 |
| Cc1cc(C(C)(C)CC(C)(C)C)ccc1OCCOCC[N+](C)(C)Cc1ccccc1 [Methyl benzethonium chloride] + CCCCNC(=O)OCC#CI [3-iodo-2-propynyl butylcarbamate (IPBC)] | 2.86 ± 0.64 | 2.62 ± 0.1 |
| CC(C)(C)CC(C)(C)c1ccc(OCCOCC[N+](C)(C)Cc2ccccc2)cc1 [Benzethonium chloride] + CCCCNC(=O)OCC#CI [3-iodo-2-propynyl butylcarbamate (IPBC)] | 3.18 ± 0.32 | 2.52 ± 0.42 |
| OCCN1C[C@H](O)[C@@H](O)[C@H](O)[C@H]1CO [Miglitol] + CCCCNC(=O)OCC#CI [3-iodo-2-propynyl butylcarbamate (IPBC)] | 90.1 ± 9.1 | 93 ± 4.5 |
| C[N+](C)(CCOc1ccccc1)Cc1ccccc1.O=C([O-])c1cc2ccccc2cc1O [Bephenium hydroxynaphthoate] + CCCCNC(=O)OCC#CI [3-iodo-2-propynyl butylcarbamate (IPBC)] | 63.5 | 85.3 ± 2.4 |
| O=C(O)c1cn(C2CC2)c2cc(N3CCNCC3)c(F)cc2c1=O [Ciprofloxacin hydrochloride monohydrate] + CCCCNC(=O)OCC#CI [3-iodo-2-propynyl butylcarbamate (IPBC)] | 86.2 ± 8.7 | 91.5 ± 6.3 |
| CC(C)(S)C(N)C(=O)O (racemic) [D,L-Penicillamine] + CCCCNC(=O)OCC#CI [3-iodo-2-propynyl butylcarbamate (IPBC)] | 94.8 ± 8.4 | 94.2 ± 5.5 |
| CC(NCCc1ccc(O)cc1)C(O)c1ccc(O)cc1 (stereo not given) [Ritodrine hydrochloride] + CCCCNC(=O)OCC#CI [3-iodo-2-propynyl butylcarbamate (IPBC)] | 83.07 ± 0.16 | 92.4 ± 0.32 |
| CCOC(=O)c1ccc(C#Cc2ccc3c(c2)C(C)(C)CCS3)nc1 [Tazarotene] + CCCCNC(=O)OCC#CI [3-iodo-2-propynyl butylcarbamate (IPBC)] | 81.2 ± 2.7 | 91.6 ± 1.4 |
